HIF-2a block – inhibitors of HIF-2a | AID 624352 | 786-0 RCC cells HIF-2a reporter, luciferase luminescence, overnight | inhibition, % at 18.8 µM | 360,000 tested, 0.72% active;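 active = inhibition of the luminescence signal of 40% or more relative to plate controls, in a single-dose primary screen at 18.75 µM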
CF NFkB inh – inhibitors of cystic fibrosis induced NF-kB; KKLEB NF-kB-GFP reporter, PAF-induced, GFP fluorescence overnight; inhibition, % at 5 µM; 360,000 tested, 0.86% active;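 active = at least 50% inhibition at 5 µM, scaled per plate between neutral and stimulator controls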;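 note: PAF is a Pseudomonas aeruginosa culture filtrate used as stimulus; plate controls were PAF-stimulated DMSO wells for no effect and unstimulated DMSO wells for full effect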
TWEAK-Fn14 inh – blocks TWEAK-Fn14 interaction in a reporter cell assay | TWEAK-stimulated Fn14 reporter cells, luciferase luminescence, 8 h | inhibition, % at 10 µM | 360,000 tested, 2% active; in the data active = inhibition above about 50%
Peg3 prom inh – Peg3 promoter activity inhibition; inhibition, % at 20 µM; AID 588405; HeLa PEG-Prom luciferase reporter, luminescence, overnight; 360,000 tested, 1.7% active;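 active = inhibition of at least 50% at 20 µM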
TROY signal inh – blocks TROY-dependent signaling in reporter cells | Q293 LMP1-TROYcd NF-kB luciferase reporter, 4 h | inhibition, % at 10 µM | 360,000 tested, 0.98% active;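 active = compounds whose plate-normalised and pattern-corrected inhibition of the luciferase reporter signal at the single screening dose is 50% or more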
KKLEB cytotox – reduces viability of KKLEB cystic fibrosis airway cells. AID 602141. activity change (cytotoxicity), % at 5 µM. KKLEB CF airway cells viability, ATPlite luminescence, overnight; stronger effect = lower value; cells stimulated with P. aeruginosa culture filtrate. 360,000 tested, 0.36% active;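 active = corrected activity change at or below -50% at 5 µM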
Mdm2-MdmX confirm – Mdm2/MdmX (human) interaction inhibition, confirmed; AID 504601; 740 tested, 99% active; SaOS-2 split-luciferase Mdm2/MdmX complementation, luminescence; shares compounds with HIF-2a block; inhibition, % at 8 µM;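 active = mean inhibition of the luminescence signal across two replicates at or above 26 percent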
Target sequence (O15151 whole entry, looked up): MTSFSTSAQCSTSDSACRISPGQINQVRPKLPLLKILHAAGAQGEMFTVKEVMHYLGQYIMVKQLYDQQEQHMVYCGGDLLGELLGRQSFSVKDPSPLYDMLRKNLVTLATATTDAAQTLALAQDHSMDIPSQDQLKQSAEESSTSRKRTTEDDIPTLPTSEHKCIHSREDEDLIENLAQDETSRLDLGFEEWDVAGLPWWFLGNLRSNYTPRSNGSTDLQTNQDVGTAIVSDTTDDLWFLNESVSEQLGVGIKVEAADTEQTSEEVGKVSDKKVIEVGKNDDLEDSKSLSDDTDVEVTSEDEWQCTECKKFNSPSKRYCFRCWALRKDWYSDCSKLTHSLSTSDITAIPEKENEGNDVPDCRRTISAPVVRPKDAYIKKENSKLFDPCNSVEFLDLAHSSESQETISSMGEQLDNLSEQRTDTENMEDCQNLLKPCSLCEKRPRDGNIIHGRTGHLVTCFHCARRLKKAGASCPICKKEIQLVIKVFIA
Target sequence (Q00987 whole entry, looked up): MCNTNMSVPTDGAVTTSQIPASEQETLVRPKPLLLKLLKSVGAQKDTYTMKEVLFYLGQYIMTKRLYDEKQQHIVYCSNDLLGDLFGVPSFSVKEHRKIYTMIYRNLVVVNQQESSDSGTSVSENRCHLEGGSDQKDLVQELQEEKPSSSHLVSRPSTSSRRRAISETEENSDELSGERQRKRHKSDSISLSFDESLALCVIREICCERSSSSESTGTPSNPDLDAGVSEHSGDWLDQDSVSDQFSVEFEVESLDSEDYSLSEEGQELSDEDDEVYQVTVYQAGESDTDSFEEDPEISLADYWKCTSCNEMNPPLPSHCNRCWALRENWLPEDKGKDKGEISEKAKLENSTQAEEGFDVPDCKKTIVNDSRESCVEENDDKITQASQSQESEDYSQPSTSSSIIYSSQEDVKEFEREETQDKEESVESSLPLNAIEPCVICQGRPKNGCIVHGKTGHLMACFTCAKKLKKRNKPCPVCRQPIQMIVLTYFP
HIF-2a conf – HIF-2a inhibition, single concentration confirmation; shares compounds with HIF-2a block; 786-0 RCC cells, HIF-2a luciferase reporter luminescence, overnight; inhibition, % at 18.8 µM; 1,800 tested, 56% active; AID 651580;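 active = mean inhibition across four replicates of at least 40 percent at the single tested concentration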
HIF-1a cs – HIF-1a inhibition counter-screen for HIF-2a hits | shares compounds with HIF-2a block | MiaPaCa-2 HIF-1a luciferase reporter, desferoxamine, overnight | inhibition, % at 18.8 µM | 1,800 tested, 72% active | AID 651589;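 active = mean inhibition of the reporter signal across four replicates at the single tested dose of 50% or more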
* = called active by the depositor; · = no result shown. Most compounds without a hit are left out; they make up all but 4% or so of the library.

SMILES | HIF-2a block | CF NFkB inh | TWEAK-Fn14 inh | Peg3 prom inh | TROY signal inh | KKLEB cytotox | HIF-2a conf | HIF-1a cs | others
CC(=O)OCC=C1CCC2C3CCC4=CC(=O)CCC4(C)C3C(O)CC12C (configuration not stated) | 10 | 10 | -17 | 20 | 17 | -10 | · | ·
Cc1ccc(N(NC(=O)C(O)(c2ccccc2)c2ccccc2)C(=O)CCl)cc1 | 50* | 58* | 46 | 103* | -12 | -66* | 32 | 99* | Mdm2-MdmX confirm=102*
C[C@@H]1O[C@@H](OC[C@@H]2O[C@H](Oc3c(-c4ccc(O)cc4)oc4cc(O)cc(O)c4c3=O)[C@@H](O)[C@H](O)[C@H]2O)[C@H](O)[C@H](O)[C@H]1O | 8 | -10 | 0 | -19 | 8 | 3 | · | ·
COc1cc(-c2nnc(NC(=O)CS(=O)(=O)c3ccc(C)cc3)o2)cc(OC)c1OC | 5 | -15 | -6 | -3 | 7 | -1 | · | ·
Cc1ccc(-c2csc3ncnc(SCC(=O)O)c23)cc1 | 2 | 10 | 9 | 7 | 7 | -8 | · | ·
CCOc1cc(C(=O)OCC(=O)c2cc(C)n(CC3CCCO3)c2C)ccc1OCC(=O)N1CCOCC1 (configuration not stated) | -59 | 11 | 9 | -50 | -7 | 2 | · | ·
O=C(CCN1CCOCC1)Nc1cc(C(=O)Nc2ccc(Cl)cc2)ccc1N1CC2CC(C1)c1cccc(=O)n1C2 (configuration not stated) | 15 | -25 | -24 | 10 | -7 | 23 | · | ·
Nc1cc2ccncc2c2ccccc12 | 23 | 65* | 83* | -5 | 57* | -6 | · | · | Mdm2-MdmX confirm=90*
Oc1ccc(NCc2cccs2)cc1 | 57* | 14 | -18 | 6 | 21 | 2 | 26 | 78*
OCCN1CCN(c2ncnc3c2ncn3[C@H]2CN(Cc3cccnc3)C[C@@H](CO)O2)CC1 | 7 | 8 | -5 | 10 | -7 | 2 | · | ·
COc1cc(C(=O)N2CCN(S(=O)(=O)c3cccc(F)c3)CC2)ccc1OCC(=O)N1CCOCC1 | 8 | -25 | 1 | 2 | 3 | 1 | · | ·
[O-]/C(=C(\C(=S)Nc1cccc2ccccc12)[n+]1ccccc1)c1ccc2c(c1)OCCO2 | 70* | -5 | 104* | 22 | 84* | 12 | -40 | 34
O=CC1=C(c2ccccc2)Oc2ccccc2O1 | 46* | 37 | 58* | 98* | 38 | -5 | 12 | 107*
O=c1[nH]c(CN2CCN(S(=O)(=O)/C=C/c3ccccc3)CC2)nc2cc(Cl)ccc12 | 50* | -10 | -3 | 44 | 5 | -24 | 18 | 93*
Cc1ccc(NC(=O)c2ccc(N3CCOCC3)c([N+](=O)[O-])c2)cc1S(=O)(=O)N1CCOCC1 | 51* | 1 | 45 | 65* | 39 | -5 | 3 | 59*
Cc1sc(NC(=O)C2CC(=O)N(Cc3ccco3)C2)nc1-c1ccccc1 (configuration not stated) | 9 | -11 | 0 | 6 | 12 | 10 | · | ·
NS(=O)(=O)c1cccc(NC(=O)CCN2C(=O)C3CCCCC3C2=O)c1 (configuration not stated) | 11 | -5 | 5 | 3 | -4 | -2 | · | ·
CCOc1ccccc1NC(=O)N1CCC(C(=O)c2ccc(F)cc2)CC1 | 41* | -7 | -21 | 14 | -15 | 0 | -6 | 24
O=C(Nc1ccc(S(=O)(=O)N2CCOCC2)cc1)c1ccc([N+](=O)[O-])o1 | 67* | 78* | 18 | 101* | -1 | -4 | 36 | 78*
COc1ccc(/C=C2/SC(=S)N(CCCC(=O)Nc3ccc(O)cc3)C2=O)cc1 | 31 | -17 | -2 | -121 | -22 | 2 | · | · | Mdm2-MdmX confirm=102*
[O-]/C(=C(\C(=S)Nc1cccc2ccccc12)[n+]1ccccc1)c1cccs1 | -6 | -4 | 6 | -2 | 27 | -4 | · | ·
O=C(C#Cc1ccccc1)c1ccc([N+](=O)[O-])cc1 | 40* | 20 | 8 | 108* | 36 | -4 | -2 | 89* | Mdm2-MdmX confirm=103*
CC(C)Cc1cc(C(C)(C)C)ccc1OC(=S)N(C)C | 9 | 3 | 7 | -22 | 9 | 8 | · | ·
Cc1ccccc1N(C(=O)c1snc(C(N)=O)c1N)C(C(=O)NC1CCCCC1)c1ccc(O)cc1 (configuration not stated) | 42* | -7 | 39 | 44 | -7 | 1 | 36 | 86*
Cc1cc(Cl)cc2sc(NC(=O)c3ccco3)nc12 | -314 | -21 | 6 | -385 | -56 | 17 | · | ·
SMILES | HIF-2a block | CF NFkB inh | TWEAK-Fn14 inh | Peg3 prom inh | TROY signal inh | KKLEB cytotox | HIF-2a conf | HIF-1a cs | others
O=C(O)CCn1cc(/C=C/C(=O)c2ccc(Cl)cc2)c(-c2ccc(Br)cc2)n1 | 54* | -11 | 60* | 45 | 18 | -22 | 21 | 43
Cn1nc([N+](=O)[O-])nc1Sc1nnc(-c2ccccc2)o1 | 31 | 28 | 69* | 29 | -5 | -13 | · | · | Mdm2-MdmX confirm=75*
CNC[C@@H](Cc1ccccc1)NC[C@@H](CC1CCCCC1)NCCCc1ccccc1 | 85* | 85* | -64 | 99* | 37 | -96* | 0 | 106* | Mdm2-MdmX confirm=103*
Cc1cccc(N(CC(=O)NCc2ccco2)C(=O)CCC(=O)Nc2nccs2)c1C | 11 | 6 | 1 | 0 | -45 | 6 | · | ·
C[C@@]12CCC=C[C@H]1[C@H](c1ccc(/C=C/c3ccccc3)cc1F)N(Cc1ccccc1)C2=O | 19 | 22 | 0 | 11 | 12 | -9 | · | ·
C1=CC2=NC34CCCCC3CC3=C(CCCC3)N4C2=CC1=NC1CCCCC1 (configuration not stated) | 17 | 17 | 23 | 22 | -7 | 0 | · | · | Mdm2-MdmX confirm=52*
CCOC(=O)c1ccc(NC(=O)c2nc[nH]c2C(=O)NC)cc1 | -48 | -11 | -18 | -32 | -6 | 25 | · | ·
CCSc1nc2ccccc2n1C(=O)/C=C/c1ccc(OC)c(OC)c1 | 78* | 84* | 100* | 103* | 39 | -2 | 6 | 101* | Mdm2-MdmX confirm=102*
Cc1ccc(Cn2ncc(Cl)c(Cl)c2=O)cc1 | 98* | 11 | 65* | 104* | 3 | 15 | 0 | 98*
O=C(c1cc(-c2ccco2)on1)N1CCOCC1 | -119 | 11 | 8 | -89 | -48 | 1 | · | ·
CCc1ccc2nc(N(CCCN(C)C)C(=O)c3ccc(S(=O)(=O)N4CCc5ccccc5C4)cc3)sc2c1 | 68* | 67* | -208 | 28 | -87 | -98* | 27 | 47
COC(=O)N/N=C/c1c(C)c(C(=O)c2ccc(F)cc2)n2ccccc12 | 26 | 2 | 10 | 23 | 15 | 5 | · | ·
NC(=O)C1CCN(C(=O)/C=C/c2ccccc2[N+](=O)[O-])CC1 | 7 | 8 | 2 | -6 | 10 | -2 | · | ·

From PubChem BioAssay
